Where “and” joins values, the source holds several entries; their conditions need not be identical. Equal values may be shown once. Calls of active or inactive are those of the source.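 The calls were made as follows: active = calcium retention capacity relative to untreated control above about 1.1 ratio (limit read from the data); inactive = the rest.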
assay: mitochondrial Ca2+ retention capacity increase – biochemical, dry powder samples, uHTS hits, Calcium Green-5N, dose response (AID 743360); details: isolated mitochondria, Ca retention capacity

| SMILES | CRC/CRC0 ratio at 12.5 uM (higher = more inhibition) |
| --- | --- |
| O=C(Nc1ccc(OCc2ccccc2)c(Cl)c1)c1cc(-c2cccc(O)c2)on1 | > 1 (inactive) |
| COc1ccc(Cl)cc1S(=O)(=O)Nc1ccc(CCN2CCN(C)CC2)cc1 | 1.03 (inactive) |
| O=S(=O)(Nc1ccc(CCN2CCCCC2)cc1)c1cc(Cl)cc(Cl)c1 | 1.17 (active) |
| COc1ccc(Cl)cc1C(=O)Nc1ccc(CN2CCOCC2)cc1 | 1.2 (active) |
| CN1CCN(Cc2ccc(NS(=O)(=O)c3ccc(F)c(Cl)c3)cc2)CC1 | 1.07 (inactive) |
| O=C(Nc1ccc(CN2CCCCC2)cc1)c1cc(Cl)cc(OCc2ccccc2)c1 | 22.7 (active) |
| COc1ccc(NC(=O)c2cc(-c3ccc(Cl)cc3)on2)cc1Cl | > 1 (inactive) |
| COc1ccc(Cl)c(C(=O)Nc2ccc(CN3CCN(C(=O)OC(C)(C)C)CC3)cc2)c1 | 1.37 (active) |
| COc1c(Cl)cccc1NC(=O)c1cc(-c2cccc(O)c2)on1 | 1.82 (active) |
| O=C(Nc1ccc(CN2CCCCC2)cc1)c1cc(Cl)ccc1O | 1.1 (active) |
| COc1ccc(Cl)cc1C(=O)Nc1ccc(CCN2CCOCC2)cc1 | 1.23 (active) |
| COc1ccc(C(=O)CCN2CCCC(C)C2)cc1 (stereo not drawn) | 1.07 (inactive) |
| CN1CCN(c2ccc(NS(=O)(=O)c3cccc(Cl)c3)cc2)CC1 | 1.05 (inactive) |
| Cc1c(Cl)cccc1NC(=O)c1cc(-c2cccc(O)c2)on1 | 6 (active) |
| COc1ccc(Cl)c(C(=O)Nc2ccc(CN3CCCCC3)cc2)c1 | > 1 (inactive) |
| COc1ccc(Cl)c(C(=O)Nc2ccc(CCN3CCCCC3)cc2)c1 | > 1 (inactive) |
| O=C(Nc1ccc(Cl)cc1)c1cc(-c2ccccc2)on1 | > 1 (inactive) |

| SMILES | CRC/CRC0 ratio at 12.5 uM (higher = more inhibition) |
| --- | --- |
| O=C(Nc1cccc(Cl)c1)c1cc(-c2cccc(O)c2)on1 | 5.47 (active) and 7.74 (active) |
| COc1ccc(Cl)c(C(=O)Nc2ccc(CCN3CCN(C)CC3)cc2)c1 | > 1 (inactive) |
| O=C(Nc1cc(Cl)cc(Cl)c1)c1cc(-c2cccc(O)c2)on1 | 12.1 (active) |
| O=C(Nc1ccc(F)cc1F)c1cc(-c2ccccc2)on1 | > 1 (inactive) |
| Cc1cc(NC(=O)c2ccc(-n3cnnc3)cc2)no1 | > 1 (inactive) |
| O=S(=O)(Nc1ccc(CN2CCCCC2)cc1)c1cccc(Cl)c1 | 1.03 (inactive) |
| CN1CCN(c2ccc(Cl)cc2NC(=O)/C=C/c2cccc(F)c2)CC1 | 1.53 (active) |
| O=S(=O)(Nc1ccc(CCN2CCCCC2)cc1)c1ccc(F)c(Cl)c1 | 1.07 (inactive) |
| COc1ccc(Cl)cc1S(=O)(=O)Nc1ccc(CN2CCCCC2)cc1 | 1.05 (inactive) |
| COc1ccc(Cl)cc1S(=O)(=O)Nc1ccc(N2CCN(C)CC2)cc1 | 1.03 (inactive) |
| CN1CCN(CCc2ccc(NS(=O)(=O)c3cc(Cl)cc(Cl)c3)cc2)CC1 | 1.09 (inactive) |
| CCCc1cc(C(=O)Nc2c(F)cc(F)cc2Br)no1 | 1.13 (active) |
| C[C@@H]1CCC[C@H](C)N1CCCC(=O)c1ccc(Br)cc1 | 1.01 (inactive) |
| CC(C)C1CCN(CCCC(=O)c2ccc(Br)cc2)CC1 | 1.16 (active) |
| COc1ccc(Cl)cc1S(=O)(=O)Nc1ccc(CN2CCN(C)CC2)cc1 | 1.03 (inactive) |
| COc1ccc(Cl)cc1C(=O)Nc1ccc(CCN2CCN(C)CC2)cc1 | 1.37 (active) |

Reference: PubChem BioAssay AID743360 (Molecular Libraries Program, Specialized Chemistry Center, …, 2014)
